Screening results deposited in PubChem by National Center for Advancing Translational Sciences (NCATS).
VP16 counter: VP16 counterscreen qHTS for inhibitors of ROR gamma transcriptional activity; Drosophila S2 Gal4-VP16 UAS-luciferase, luminescence, 20 h; Potency, µM (highest dose often 53.6 µM), inactives show top-dose activity, negative = inhibition, actives largely listed as inhibitors; 310,000 compounds, 3.5% hits; AID 2546, 2010;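 note: Gal4-VP16 expression switched on by copper sulfate through the metallothionein promoter; nearly all actives have a fitted effect of over 50% in size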
ELG1 DNA repair: qHTS screen for small molecules that inhibit ELG1-dependent DNA repair in human embryonic kidney (HEK293T) cells expressing luciferase-tagged ELG1 | HEK293T ELG1-luciferase reporter, luminescence, 16 h; DNA damage induced by 5-fluorouridine | Potency, µM (titrated, usually from 46.1 µM), inactives show at the top dose activity change, negative = inhibition, hits mostly inhibitors | 330,000 compounds, 2.3% hits | AID 504467, 2011; note: nearly all actives have a fitted effect of over 55% in size
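Quantitative HTS, concentration-response format. 2,000 cells/well co-treated with 5-fluorouridine and compound, 16 hr in 5% CO2 at 37 °C; ONE-Glo luminescence read after 30 min.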
RORg inh: qHTS for inhibitors of ROR gamma transcriptional activity | Nuclear receptor ROR-gamma (Mus musculus), P51450 | Drosophila S2 Gal4-RORgamma UAS-luciferase reporter, 20 h | Potency, µM (highest dose often 53.6 µM), for inactives: at the highest dose activity change, negative = inhibition, actives largely listed as inhibitors | 310,000 compounds, 5.4% hits | AID 2551, 2010; note: nearly all actives have a fitted effect of over 60% in size
Target sequence (P51450 whole entry, looked up, the tested form may be a part): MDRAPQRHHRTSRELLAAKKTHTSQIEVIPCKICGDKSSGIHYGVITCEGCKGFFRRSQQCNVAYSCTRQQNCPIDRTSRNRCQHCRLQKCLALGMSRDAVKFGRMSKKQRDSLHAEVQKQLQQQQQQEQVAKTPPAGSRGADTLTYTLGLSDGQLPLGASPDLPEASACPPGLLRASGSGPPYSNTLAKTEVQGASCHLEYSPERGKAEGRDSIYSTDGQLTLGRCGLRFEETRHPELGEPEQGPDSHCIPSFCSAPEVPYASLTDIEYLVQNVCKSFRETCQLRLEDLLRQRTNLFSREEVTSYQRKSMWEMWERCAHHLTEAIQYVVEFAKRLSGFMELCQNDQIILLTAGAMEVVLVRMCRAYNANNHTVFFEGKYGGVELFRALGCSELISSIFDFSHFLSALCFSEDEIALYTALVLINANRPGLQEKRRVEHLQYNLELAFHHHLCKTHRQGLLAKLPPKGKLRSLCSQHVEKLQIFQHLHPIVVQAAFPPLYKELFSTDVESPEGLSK
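Stable Schneider cell line, Gal4 DNA-binding domain fused to ROR gamma, UAS-luciferase. Cmpd 1 hr RT → CuSO4 700 uM final → 20 hr RT → luciferase reagent 10 min → luminescence.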
TDP1 cell noCPT: qHTS for Inhibitors of human tyrosyl-DNA phosphodiesterase 1 (TDP1): qHTS in cells in absence of CPT; DT40 Tdp1-/- hTDP1 cells, no CPT, ATP luminescence, 48 h; Potency, µM (top dose mostly 46.2 µM), for the others: at the highest dose activity change, negative = growth inhibition, usual class: inhibitors; 420,000 compounds, 15% hits; AID 686978, 2013; note: nearly all actives have a fitted effect of over 55% in size
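A cellular qHTS used chicken DT40 cells lacking endogenous Tdp1 but carrying stably transfected human TDP1. Compounds were applied without camptothecin, and cell growth kinetics were judged by ATP-dependent luminescence after ≥48 hr.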
DT40 TDP1 CPT: qHTS for Inhibitors of human tyrosyl-DNA phosphodiesterase 1 (TDP1): qHTS in cells in presence of CPT; chicken DT40 Tdp1-/-;hTDP1 cells + 20 nM CPT, ATP luminescence, 48 h; Potency, µM (doses to about 46.2 µM), inactives show top-dose activity change, negative = growth inhibition, hits mostly inhibitors; 420,000 compounds, 12% hits; note: nearly all actives have a fitted effect of over 55% in size
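Cell growth measured by CellTiter-Glo luminescence after a minimum 48 h, 37 C compound exposure with 20 nM CPT in Tdp1-knockout DT40 cells stably expressing hTDP1, seeded 400/well; qHTS titration format.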
ALOX12 inh: Primary qHTS assay for inhibitors of human arachidonate 12S-lipoxygenase (ALOX12): Round 2; Polyunsaturated fatty acid lipoxygenase ALOX12 (Homo sapiens), P18054; purified 12hLO, xylenol orange hydroperoxide absorbance; Potency, µM (top dose mostly 108 µM), for the others: at the top dose activity change, negative = inhibition, most hits filed as inhibitors; 580,000 compounds, 1.1% hits; AID 1671190, 2021
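Purified human 12hLO at 150 nM in 25 mM Hepes, 0.01% Triton X-100, pH 7.0, preincubated 15 min at room temperature with compound. Reaction started with 40 uM arachidonic acid, 30 min at room temperature. Hydroperoxide measured by Fe-xylenol orange, 573/405 nm absorbance ratio.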
* = called active by the depositor; ? = inconclusive; nt = no result given; [ ] = dose if it differs, or a comment. Rows were chosen to be rich in hits. Some 15% of all compounds tested hit in one or more screens of this group. Calls come from the whole dose curve; as a rule, active = well fitted curve in the direction sought with a large enough effect; inconclusive = small, poorly fitted or top-dose-only effect, or another doubt; inactive = no such curve, though single readings can be large; an effect the other way counts as inactive or inconclusive. % is set by controls: 0 for no effect and ±100 for the full control effect; potency is the fitted concentration of half-maximal effect.

SMILES | VP16 counter | ELG1 DNA repair | RORg inh | TDP1 cell noCPT | DT40 TDP1 CPT | ALOX12 inh
CCCNC(=O)c1cc(C2CCCCN2C(=O)c2cc(OC)c(C)c(OC)c2)on1 (configuration not stated) | nt | nt | nt | ? | 20.6µM* | 12.9%
CNC(=O)c1ccc(Nc2cc(Nc3ccccc3S(=O)(=O)C(C)C)c3cc[nH]c3n2)nc1 | nt | nt | nt | nt | nt | 0.968µM*
O=C(Nc1ccc(Br)cc1)c1cc(-c2cccs2)nc2ccccc12 | nt | nt | nt | ? | ? | -21.2%
NC(=O)c1sc2nccc(Nc3ccccc3)c2c1N | 17.3% | ? | 21.1% | 20.6µM* | 10.3µM* | ?
CC1=C[C@@H](CNC(=O)COc2ccccc2)[C@H](C(C)C)C[C@H]1Cc1nnc(-c2cncn2C)o1 | nt | nt | nt | nt | nt | -16.6%
CCOc1ccccc1NC(=O)c1sc2nc(-c3ccc(OC)cc3)ccc2c1N | nt | nt | nt | 13µM* | 20.6µM* | -18.4%
NC(=O)CC(NC(=O)c1ccccc1)c1ccc(N2CCN(c3ccccc3)CC2)c([N+](=O)[O-])c1 (configuration not stated) | ? | ? | ? | 13µM* | 20.6µM* | -12.2%
O=C(c1ccccn1)N1CCn2c(nnc2-c2cccnc2)C1 | nt | nt | nt | nt | nt | 14.1%[176 µM]
COCC(=O)NC[C@H]1O[C@@H](CC(=O)N2CCN(c3ccccc3OC)CC2)[C@H](O)[C@@H]1O | nt | nt | nt | nt | nt | 0.6%
C/C(=N\NC(=S)NCc1ccccc1)c1ccc(C#N)cc1 | 7.08µM* | -0.3% | 2.82µM* | 6.6% | -10.4% | -7.8%
Cc1cccc(Oc2coc3cc(OCC(=O)OC4CCCCC4)ccc3c2=O)c1 | nt | nt | nt | nt | nt | -6.2%
Cc1ccc(C(=O)C(C#N)C(=O)Nc2ccccc2C)cc1C (configuration not stated) | nt | nt | nt | nt | nt | -10.3%
CCOC(=O)C1(Cc2cccc(OC)c2)CCN(Cc2cccc(O)c2)CC1 | -3.8% | ? | -4.4% | ? | -17.2% | -9.9%
Cc1ccccc1C(=O)Nc1ccc(Cl)cn1 | 1.0% | ? | -23.0% | 20.6µM* | 16.4µM* | -2.4%
CCCCc1cc(=O)oc2c(C)c(OC(C)C(=O)OCC)ccc12 (configuration not stated) | nt | nt | nt | nt | nt | 0.2%
CCOc1ccc(Nc2nc(N)nc(CN3CCN(c4ccccc4F)CC3)n2)cc1 | -5.5% | 16.4µM* | 11.2µM* | 18.4µM* | -9.8% | 1.4%
CC(Oc1cccc(Br)c1)C(=O)NNC(=O)c1ccc2c(c1)NC(=O)CCS2 (configuration not stated) | nt | nt | nt | nt | nt | 44.7µM*
NNc1ccc(F)cc1F | nt | nt | nt | nt | nt | 4.47µM*
COc1ccc(OC)c(NC(=O)c2c(NCc3ccc(OC)c(OC)c3)sc3c2CCC3)c1 | nt | nt | nt | 16.4µM* | 14.6µM* | ?
COc1cccc(-c2nc(SCc3cc(=O)c4ccc(C)c(C)c4[nH]3)n[nH]2)c1 | nt | nt | nt | 8.2µM* | ? | -5.2%
CC1CCc2nn3ccn(CC(=O)Nc4cccc(Cl)c4)c(=O)c3c2C1 (configuration not stated) | nt | nt | nt | nt | nt | -13.0%
CCOC(=O)[C@@H]1[C@H]2COc3ccccc3[C@@H]2N2C(=O)N(c3cccc(Cl)c3)C(=O)[C@@]12C | 14.1% | 0.0% | ? | 16.4µM* | ? | 0.3%
COc1ccc(CNCCC(c2ccc(OC(C)C)cc2)c2ccccc2OC)cc1OC (configuration not stated) | 2.9% | ? | -6.7% | 10.3µM* | 8.2µM* | -64.6%
NC(=O)C1CN(CC(=O)Nc2cc(Cl)ccc2Cl)c2ccccc2O1 (configuration not stated) | nt | nt | nt | nt | nt | 5.2%
COC(=O)c1nc2ccccc2nc1N1CCN(Cc2ccccc2)CC1 | nt | nt | nt | nt | nt | -5.2%
SMILES | VP16 counter | ELG1 DNA repair | RORg inh | TDP1 cell noCPT | DT40 TDP1 CPT | ALOX12 inh
O=C(CNC(=O)c1ccccc1Br)N/N=C\c1cc([N+](=O)[O-])cc(Br)c1O | 7.94µM* | -11.4% | 11.2µM* | 8.2% | 15.9% | ?
COc1cccc(CCNC(=O)c2cc(COc3cccc(OC)c3)on2)c1 | nt | nt | nt | 16.4µM* | ? | 8.6%
Cc1ccc(CNC(=O)CCc2c(C)nc3c(c(C)nn3-c3ccc(C)cc3)c2C)cc1 | -1.5% | 12.2% | -26.7% | 12.4% | -11.6% | 14.1%
COc1ccc(NC(=O)COc2ccc(/C=N/O)cc2OC)cc1 | ? | ? | ? | 11.6µM* | ? | 39.6%
O=C(NCc1ccccc1Cl)C1CCC(CNc2nc(=S)[nH]c3ccccc23)CC1 (configuration not stated) | -4.4% | ? | -42.5% | 25.9µM* | ? | -0.9%
CC1(C(=O)NCc2ccccc2)Cc2c(-c3ccc4c(c3)OCO4)ccnc2O1 (configuration not stated) | nt | nt | nt | 0.82µM* | 0.651µM* | 7.2%
COCCn1cnnc1SC(C)C(=O)c1cccc(Cl)c1 (configuration not stated) | nt | nt | nt | nt | nt | -16.1%
CCOC(=O)C1=C(C)N=c2s/c(=C\c3cccn3C)c(=O)n2C1c1cccc(OC)c1OC (configuration not stated) | ? | ? | ? | 20.6µM* | ? | 94.2%
COc1ccc(-c2nc(C(C)C)nc3c2CCN(C(=O)c2ccc(C(F)(F)F)cc2)CC3)cc1 | nt | nt | nt | nt | nt | 4.9%
COc1ccc(C(=O)N2CCc3ccc(C(=O)NC4CCCCC4)cc32)cc1 | nt | nt | nt | nt | nt | 23.2%
CCc1nnc2sc(-c3ccc(CNC(=O)C(C)(C)Oc4ccc(Cl)cc4)cc3)nn12 | nt | nt | nt | nt | nt | 67.7%
CCOc1ccc(-c2cc3nc(C4CCN(C(=O)OC(C)(C)C)CC4)c(C(=O)Nc4ccc(C)c(F)c4)cn3n2)cc1 | nt | nt | nt | 7.31µM* | 9.2µM* | 6.8%
Cc1nc(Nc2ccc(C(=O)O)cc2)sc1-c1ccccc1 | -9.5% | ? | 29.4% | -28.7% | -16.0% | -14.6%
Cn1c2ccccc2c2c(C(=O)N3CCN(c4ccc(F)cc4)CC3)cn(C3CCCCC3)c(=O)c21 | nt | nt | nt | 18.4µM* | 16.4µM* | ?
CCc1cc(C(=O)N2CCC3(CC2)CC(c2ccccc2)C(=O)N3)cs1 (configuration not stated) | nt | nt | nt | nt | nt | 0.7%
C=CCNC(=S)N/N=C/c1ccc(C)c([N+](=O)[O-])c1 | 4.47µM* | -17.9% | 1.12µM* | 6.51µM* | 14.6µM* | -4.0%
c1cncc(-c2cncnc2NCc2cccs2)c1 | 7.8% | nt | 20.0% | -9.5% | 9.1% | 7.94µM*
